Reference: the supplement of paper PMC6555819

tested on: RARg:RXRa (NR concentration 270 nM, RXRa partner concentration 90 nM); assay: PBM binding z-score (relative to random genomic background probes); higher = stronger binding; sequences stand for … in GC…GCGATTGACAGCGTAGAATGAAGG
In short: (§1)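 Custom Agilent 4×180K protein-binding microarrays carried double-stranded probes, each with a 34-nt variable region. These regions held direct-repeat seeds, single-nucleotide variants, half-site ablations and random human genomic background sequences. Ligand-free nuclear receptor dimers were incubated on the arrays for 1 h, antibodies against each partner (one per run) detected binding, and scanned fluorescence was regression-normalized. Binding z-scores take the random background probes as reference.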

Sequence	PBM binding z-score
ACAGACAGGTGATGAAGGTAAGTCAGGCTATCAT	0.153
GCTTGTAGATCTAGGTTAAGAAAGACTAAGCTAA	-0.324
ACAGACAGGTGATGAAGGTAACACAGGCTATCAT	0.674
GCGACTGGGGCATCAGCAGGTTACCCTAACTTAA	0.748
CGTCCAAGGTCAGCAGGTCTGTGAAAGCGACGTG	5.26
ATCTCTAGGAAAGACTCAGTTCAGTGAAGAACGC	-0.181
CAAACTCGGTCACCGGAAGGTCAAAGTCCGCATG	6.88
TCATATACGTAAACAGGTGAAAGTCCGTAAGTTA	0.708
ATATGTAGGTTAGCTGGGGTGATTCAGACTAGGC	0.84
GCTGCTAGGTCAACTGATGGTCTGCTAAAGCTCG	4.34
TCTATTATTTGAAGGGCAACCGACGAGTCCGTTT	0.739
AGAATGCGGTTACCAAAGATCAGGGAAACGCTTG	0.095
ATACCAAGGTGATCGGGAGGTCGTTGATACTAAC	2.79
ATTCAAAGTTCATCTAGGTAACGTAAGATATGCT	5.29
CCTCGGAGGACAACAGGGGGTCAGAGCTGCCAGA	4.25
TCTATTAGTTGAAGGGCAACTGACGAGTCCGTTT	0.617
CCTAGCAGGCCATGGTCACTCAAGCATTTCGCTT	-0.134
TCTGCTAGGTCAACGATGGTCAACTAATCTGCTA	4.12

tested on: RARg homodimer (NR concentration 270 nM); assay: as above
In short: as §1

Sequence	PBM binding z-score
CCTTACGGGTCACTGACAGGTTAAAGCATTTGGA	5.25
GATACAGGGACAAGGCCAGAGTACGCGTATTGAT	1.06
CGTCCTAGGTCAAGGTCAGTGAAAGAGACTCGAA	6.43
CCTACTGAGCCAAAGGTCATTGATTCCAATGCTC	4.83
CATACAGGGTCAGCCAGGCCAGAGTAGGGACGGC	4.31
GGAATGAGGGCAAAGTTGATAGCATCTGTCGACG	1.83
CCGAGTAGGTTATCGGGCATTCAGGCAACGGTGA	0.479
TAATATAGGTAAATGCTAGGTGAAAGTCCGATCT	0.601
CCTTACGGGTCACGATGTTATAGCACGACGAGCG	5.07
GCAGACAGCTGAAACGCAGGTAACTCAGGGTGGC	-0.685
TCAATGAGGTTATAAGATCAGGGAACGTTGCAAA	0.993
CCTAACGGGTCACTGACAGGTTATAGCATTTGGA	4.16
CGTCCAAAGTCAATGCTAGGTCAGTGAAAGCATT	1.31
TCATATAGGTAAACAGGTGAAAGTTCGTAAGTTA	0.601
ACAGACAGGTAATGAAGGTAACTCAGGCTATCAT	0.385
TCAGACAGGTGAAGGTAATTCAGGTACGCAGTCG	0.626
CGAACTAGGTCAAGAGGTCAAAGTCCGCTTCCCG	7.63
CCTCGGAGGACAACAGGAGGTCGGAGCTGCCAGA	1.36
AGAATGAGGTTATACGTAGATCAGGAAAGAAAGT	1.3
GCGACTGGGTCAAAGCAGGTTACCATAAGGTTGG	3.32

Sequence	PBM binding z-score
CATACAGGGTCAGGTAGGCCAGAGTAGGGACGGC	4.14
TCTAGTTGGTCACGGAGGCCACACACGACGGGTA	2.06
ACAGACAGGTGATGAAGGTAAGTCAGGCTATCAT	0.428
GCTTGTAGATCTAGGTTAAGAAAGACTAAGCTAA	-0.326
ACAGACAGGTGATGAAGGTAACACAGGCTATCAT	0.747
GCGACTGGGGCATCAGCAGGTTACCCTAACTTAA	0.106
CGTCCAAGGTCAGCAGGTCTGTGAAAGCGACGTG	6.07
ATCTCTAGGAAAGACTCAGTTCAGTGAAGAACGC	0.129
CAAACTCGGTCACCGGAAGGTCAAAGTCCGCATG	6.29
TCATATACGTAAACAGGTGAAAGTCCGTAAGTTA	0.405
ATATGTAGGTTAGCTGGGGTGATTCAGACTAGGC	0.761
GCTGCTAGGTCAACTGATGGTCTGCTAAAGCTCG	4.87
TCTATTATTTGAAGGGCAACCGACGAGTCCGTTT	0.634
AGAATGCGGTTACCAAAGATCAGGGAAACGCTTG	0.185
ATACCAAGGTGATCGGGAGGTCGTTGATACTAAC	0.879
ATTCAAAGTTCATCTAGGTAACGTAAGATATGCT	5.82
CCTCGGAGGACAACAGGGGGTCAGAGCTGCCAGA	3.49
TCTATTAGTTGAAGGGCAACTGACGAGTCCGTTT	0.548
CCTAGCAGGCCATGGTCACTCAAGCATTTCGCTT	0.141
TCTGCTAGGTCAACGATGGTCAACTAATCTGCTA	5.25

tested on: RXRa DBDmut IVT, anti-RXR (DBD mutation: RXRa K156A/R161A, NR concentration 90 nM); assay: as above
In short: as §1

Sequence	PBM binding z-score
CCTTACGGGTCACTGACAGGTTAAAGCATTTGGA	1.51
GATACAGGGACAAGGCCAGAGTACGCGTATTGAT	-0.24
CGTCCTAGGTCAAGGTCAGTGAAAGAGACTCGAA	2.02
CCTACTGAGCCAAAGGTCATTGATTCCAATGCTC	2.32
CATACAGGGTCAGCCAGGCCAGAGTAGGGACGGC	1.4
GGAATGAGGGCAAAGTTGATAGCATCTGTCGACG	2.73
CCGAGTAGGTTATCGGGCATTCAGGCAACGGTGA	-0.164
TAATATAGGTAAATGCTAGGTGAAAGTCCGATCT	0.344
CCTTACGGGTCACGATGTTATAGCACGACGAGCG	0.775
GCAGACAGCTGAAACGCAGGTAACTCAGGGTGGC	-0.772
TCAATGAGGTTATAAGATCAGGGAACGTTGCAAA	1.75
CCTAACGGGTCACTGACAGGTTATAGCATTTGGA	1.48
CGTCCAAAGTCAATGCTAGGTCAGTGAAAGCATT	0.43
TCATATAGGTAAACAGGTGAAAGTTCGTAAGTTA	1.62
ACAGACAGGTAATGAAGGTAACTCAGGCTATCAT	-0.156
TCAGACAGGTGAAGGTAATTCAGGTACGCAGTCG	1.5
CGAACTAGGTCAAGAGGTCAAAGTCCGCTTCCCG	2.69
CCTCGGAGGACAACAGGAGGTCGGAGCTGCCAGA	0.0321
AGAATGAGGTTATACGTAGATCAGGAAAGAAAGT	1.77
GCGACTGGGTCAAAGCAGGTTACCATAAGGTTGG	0.713

Sequence	PBM binding z-score
CATACAGGGTCAGGTAGGCCAGAGTAGGGACGGC	0.816
TCTAGTTGGTCACGGAGGCCACACACGACGGGTA	0.633
ACAGACAGGTGATGAAGGTAAGTCAGGCTATCAT	-0.263
GCTTGTAGATCTAGGTTAAGAAAGACTAAGCTAA	-0.252
ACAGACAGGTGATGAAGGTAACACAGGCTATCAT	-0.108
GCGACTGGGGCATCAGCAGGTTACCCTAACTTAA	-0.65
CGTCCAAGGTCAGCAGGTCTGTGAAAGCGACGTG	2.62
ATCTCTAGGAAAGACTCAGTTCAGTGAAGAACGC	0.549
CAAACTCGGTCACCGGAAGGTCAAAGTCCGCATG	1.12
TCATATACGTAAACAGGTGAAAGTCCGTAAGTTA	1.91
ATATGTAGGTTAGCTGGGGTGATTCAGACTAGGC	0.484
GCTGCTAGGTCAACTGATGGTCTGCTAAAGCTCG	1.78
TCTATTATTTGAAGGGCAACCGACGAGTCCGTTT	2.12
AGAATGCGGTTACCAAAGATCAGGGAAACGCTTG	-0.735
ATACCAAGGTGATCGGGAGGTCGTTGATACTAAC	0.167
ATTCAAAGTTCATCTAGGTAACGTAAGATATGCT	4.6
CCTCGGAGGACAACAGGGGGTCAGAGCTGCCAGA	0.19
TCTATTAGTTGAAGGGCAACTGACGAGTCCGTTT	1.49
CCTAGCAGGCCATGGTCACTCAAGCATTTCGCTT	-0.0842
TCTGCTAGGTCAACGATGGTCAACTAATCTGCTA	1.32
